Assay results reported in PubChem BioAssay (NCATS).
Inconclusive results are not listed. Where a call stands in place of a potency, no number is given. Calls of active or inactive are those of the source. The call rests on the fitted dose curve; in most records, active means well fitted activation curve with a large enough effect in the main read-out, with a control signal flat (not every such curve was filed as active); inconclusive means small, poorly fitted or top-dose-only effect, or effect the other way, or a change in a side signal; inactive means flat fitted curve, though single readings scatter.

Target: 3',5'-cyclic-AMP phosphodiesterase 4B (Homo sapiens) (UniProt Q07343)
Test: qHTS Assay for Inhibitors of PDE-IV (AID 607)
Details: HEK293 ACTOne CNG channel cells, membrane potential fluorescence; series mostly up to 22.9 µM
Outline: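 The readout is membrane depolarisation from a cAMP-sensing CNG channel, detected with a potential dye at ex 535/em 590. Cells were HEK293-derived (endogenous PDE-IV) at 1000 cells/well, titrated up to 22.9 uM final.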

Chain of 3',5'-cyclic-AMP phosphodiesterase 4B (Homo sapiens) (Q07343 whole entry, looked up): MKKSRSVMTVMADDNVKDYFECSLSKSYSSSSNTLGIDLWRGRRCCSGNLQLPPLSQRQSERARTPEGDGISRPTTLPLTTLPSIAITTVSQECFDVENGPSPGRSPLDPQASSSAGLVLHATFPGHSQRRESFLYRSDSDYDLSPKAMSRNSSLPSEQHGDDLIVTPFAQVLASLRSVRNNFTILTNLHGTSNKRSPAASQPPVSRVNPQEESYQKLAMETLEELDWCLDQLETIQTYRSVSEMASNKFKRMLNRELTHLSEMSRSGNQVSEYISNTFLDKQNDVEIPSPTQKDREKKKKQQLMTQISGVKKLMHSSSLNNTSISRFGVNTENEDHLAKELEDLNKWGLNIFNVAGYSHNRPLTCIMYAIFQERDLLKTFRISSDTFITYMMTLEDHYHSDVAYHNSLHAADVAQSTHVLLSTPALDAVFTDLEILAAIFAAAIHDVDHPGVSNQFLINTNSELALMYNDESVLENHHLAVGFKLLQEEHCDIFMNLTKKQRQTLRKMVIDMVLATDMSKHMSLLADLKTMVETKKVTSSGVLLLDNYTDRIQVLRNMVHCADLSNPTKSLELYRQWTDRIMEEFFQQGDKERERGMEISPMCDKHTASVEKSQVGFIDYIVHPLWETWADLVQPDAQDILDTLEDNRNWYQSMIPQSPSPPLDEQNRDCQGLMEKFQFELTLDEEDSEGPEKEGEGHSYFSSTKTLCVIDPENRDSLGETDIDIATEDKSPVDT

Row | SMILES | Potency
1 | Nc1nc(N)c2nc(-c3ccccc3)c(N)nc2n1 | inactive
2 | O=C(O)CCCCCCCC(=O)O | inactive
3 | C[n+]1cc2c3c(ccc2c2ccc4cc5c(cc4c21)OCO5)OCO3 | inactive
4 | CN=C(NC#N)NCCSCc1nc[nH]c1C | inactive
5 | CN(C)C(=O)Oc1ccc[n+](C)c1 | inactive
6 | CN(C(=O)CCCOc1ccc2[nH]c(=O)ccc2c1)C1CCCCC1 | inactive
7 | CN(C)CC/C=C1\c2ccccc2COc2ccccc21 | inactive
8 | c1cnc(N2CCN(Cc3ccc4c(c3)OCO4)CC2)nc1 | inactive
9 | Cc1nc2ccccn2c(=O)c1CCN1CCC(C(=O)c2ccc(F)cc2)CC1 | inactive
10 | CCN1CCC[C@H]1CNC(=O)c1c(O)c(Cl)cc(Cl)c1OC | inactive
11 | CC(C)(Oc1ccc(CCNC(=O)c2ccc(Cl)cc2)cc1)C(=O)O | inactive
12 | CCn1cc(C(=O)O)c(=O)c2cc3c(cc21)OCO3 | inactive
13 | C[N+](C)(C)CCOC(=O)CCC(=O)OCC[N+](C)(C)C | inactive
14 | NCCCNCCSP(=O)(O)O | inactive
15 | O=C(O)CN(CCOCCOCCN(CC(=O)O)CC(=O)O)CC(=O)O | inactive
16 | CC(C)NNC(=O)c1ccncc1 | inactive
17 | CNCCCN1c2ccccc2CCc2ccccc21 | inactive
18 | CCCCNC(=O)NS(=O)(=O)c1ccc(C)cc1 | inactive
19 | NC(=O)N1c2ccccc2C=Cc2ccccc21 | inactive
20 | CCNC(=O)N1CCN(CCCC(c2ccc(F)cc2)c2ccc(F)cc2)CC1 | inactive
21 | CCc1cccc(N(C)C(N)=Nc2cccc3ccccc23)c1 | inactive
22 | CCN(CC)CCNC(=O)c1cc(S(C)(=O)=O)ccc1OC | inactive
